# TEAD-YAP inh – TEAD-YAP interaction inhibition; inhibition, % at 9.12 µM; 1.4% of 640,000 active; HEK-TIYL cells, TEAD-Gal4/YAP UAS-luciferase luminescence; in the data active = inhibition above about 32%;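 note: 0% = median of test compound wells and 100% = reference inhibitor wells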
# FBW7 activator – human FBW7 E3 ligase activation, primary screen; AlphaScreen FBW7–phospho-cyclin E peptide binding, activator screen; normalized activity (activation), % at 26.1 µM; Q969H0; AID 1259310; 0.13% of 650,000 active; in the data active = normalized activity above about 1.9%;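 note: purified mutant Fbw7 with reduced substrate affinity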
# GPR151 ag – activators of human GPR151; PathHunter beta-arrestin GPR151 cells, luminescence; activation, % at 11.2 µM; 1% of 650,000 active; in the data active = activation above about 4.9%;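 note: 0% = median of compound wells and 100% = cells with positive control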
# MITF inh – human MITF inhibition, primary screen | 0.91% of 650,000 active | AID 1259374 | inhibition, % at 2.6 µM | O75030 | AlphaScreen MITF homodimerization, bead proximity signal; in the data active = inhibition above about 50%;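 note: 0% = vehicle wells with protein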
# Target sequence (O75030 whole entry, looked up): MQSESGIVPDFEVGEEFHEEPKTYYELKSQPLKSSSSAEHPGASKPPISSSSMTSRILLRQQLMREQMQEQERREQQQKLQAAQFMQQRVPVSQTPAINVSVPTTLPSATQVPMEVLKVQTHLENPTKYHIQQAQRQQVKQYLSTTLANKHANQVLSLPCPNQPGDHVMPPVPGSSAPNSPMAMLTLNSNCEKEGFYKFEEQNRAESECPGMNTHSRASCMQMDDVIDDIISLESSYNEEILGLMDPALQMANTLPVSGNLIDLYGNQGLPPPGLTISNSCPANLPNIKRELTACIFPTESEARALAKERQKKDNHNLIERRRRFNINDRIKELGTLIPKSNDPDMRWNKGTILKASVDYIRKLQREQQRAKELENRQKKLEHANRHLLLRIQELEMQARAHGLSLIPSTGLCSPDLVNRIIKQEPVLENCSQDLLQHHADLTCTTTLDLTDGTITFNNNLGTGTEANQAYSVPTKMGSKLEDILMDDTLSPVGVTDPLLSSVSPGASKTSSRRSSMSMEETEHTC
# Starred values were filed as active, the others as inactive. The list is not random: actives were taken first. Their share in the collection is about 3.5%.
SMILES,TEAD-YAP inh,FBW7 activator,GPR151 ag,MITF inh
O=C(N/N=C/c1cc([N+](=O)[O-])ccc1O)N/N=C/c1cc([N+](=O)[O-])ccc1O,0,0,1,-1
N#Cc1c(NC(=O)c2ccccc2I)sc2c1CCCC2,49*,0,1,9
O=C(CCc1ccccc1)NC(=S)Nc1ccc(S(=O)(=O)N2CCOCC2)cc1,3,0,0,8
COc1cc(Nc2nc(-c3ccc(C(N)=O)cc3)nc3c2ncn3Cc2ccc(C(F)(F)F)cc2)cc(OC)c1OC,53*,0,1,3
Cc1cc(O)c(NC(=O)c2cc([N+](=O)[O-])ccc2Cl)cc1C,43*,1,-1,6
Fc1ccc2c(c1)nc(NCc1ccncc1)c1nccn12,49*,0,-1,1
CCSCCOC(=O)C1=C(C)NC2=C(C(=O)C(C(=O)OC)C(C)C2)C1c1c(F)cccc1Cl (configuration not stated),-15,1.9*,1,0
CCC(=O)N1CCc2cc(S(=O)(=O)N3CCN(Cc4ccccc4)CC3)ccc21,3,0,-1,-14
COc1ccc(N/N=C(\C#N)C(=N)SCc2ccccc2)cc1,33*,0,1,3
O=C1C2C3C=CC(CC3)C2C(=O)N1/N=C/c1cc([N+](=O)[O-])cc(Br)c1O (configuration not stated),2,0,-1,18
CCOc1ccc(NC(=O)CSc2nc3cc(OC)c(OC)cc3cc2C#N)cc1,4,0,1,-5
O=C(Nc1ccccc1)N1CCC2(CC1)NCCc1c2[nH]c2ccc(Cl)cc12,46*,0,0,10
O=C(NCCCN1CCOCC1)c1ccc([N+](=O)[O-])o1,10,0,-1,14
CCOC(=O)Cn1nc(-c2ccccc2)c(N2CCCCC2)cc1=O,-13,0,-1,0
COc1ccc(C2C3=C(Nc4[nH]c(=O)[nH]c(=O)c42)c2ccccc2C3=O)cc1 (configuration not stated),56*,0,-2,21
Cc1onc(-c2c(Cl)cccc2Cl)c1C(=O)N1CCN(c2cccc(C(F)(F)F)c2)CC1,54*,0,1,16
Cc1ccc(Nc2nc(-c3cccnc3)cs2)c(C)c1,49*,0,-4,12
O=C(NCC1CCCO1)c1ncoc1-c1cccs1 (configuration not stated),-16,1,-2,12
CCOc1ccc(-n2c(=S)sc3c(=O)n(-c4ccccc4)c(SCC(=O)Nc4ccc(CC)cc4)nc32)cc1,18,0,0,-85
Clc1ccc(-n2ncc3c(N4CCCCC4)ncnc32)cc1,96*,0,-1,-10
COc1ccc(OC)c(C(=O)c2oc3ccc(Br)cc3c2N)c1,49*,0,-1,12
CC(=O)c1c(C)[nH]c(C(=O)Nc2ccc(C)cn2)c1C,53*,0,-1,1
COc1ccc(-n2cc(C(=O)NCCCN3CCCC3)c3ccccc3c2=O)cc1,6,0,-1,-10
CCCC(=O)NC(c1ccc(OC)cc1)c1cc([N+](=O)[O-])c2cccnc2c1O (configuration not stated),5,0,2,21
Cc1ccc(S(=O)(=O)NC(=O)c2cccc(Br)c2)cc1,-3,0,2,-4
SMILES,TEAD-YAP inh,FBW7 activator,GPR151 ag,MITF inh
CCOc1ccc2[nH]c(=O)c(CN(Cc3cccs3)C(=O)CC)cc2c1,33*,0,1,10
CCn1c2ccccc2n2cc(-c3ccc(Br)cc3)nc12,-12,2.3*,3,-11
Cc1nnc(N(C(=O)c2cnccn2)c2ccccc2)s1,62*,0,-2,-2
C=CCn1c(=O)c2c(nc3n(-c4ccc(Cl)cc4)c(C)c(C)n23)n(C)c1=O,11,0,-1,12
O=C(Nc1nnc(-c2ccc3c(c2)OCCO3)o1)c1ccc(Br)cc1,8,0,0,3
CC(C)n1cc(-c2ccc3ccccc3n2)cn1,82*,0,-9,0
O=[N+]([O-])c1ccc(CN2CCSCC2)cc1,5,0,1,48
Cc1ccccc1C(=O)Nc1cccc(F)c1Cl,-33,0,-4,-1
CCOc1cc(N2CCOCC2)c(OCC)cc1NC(=O)C1CC=CCC1C(=O)O (configuration not stated),10,0,0,7
Nc1ccc2oc(-c3cc(Cl)ccc3Br)nc2c1,48*,0,1,-4
CCN(c1ccccc1)S(=O)(=O)c1ccc2[nH]c(=O)ccc2c1,-5,0,0,13
Cc1ccc2ccc(C(Nc3ccccn3)c3ccc([N+](=O)[O-])cc3)c(O)c2n1 (configuration not stated),28,-1,-1,13
Cc1ccc(-c2cccc3cnc(Nc4cccc(C(=O)NC5CC5)c4)nc23)cn1,33*,0,1,30
CCC(C)Nc1ncnc2ccccc12 (configuration not stated),39*,0,0,-3
COc1cccc(/C=N/Nc2ncc(C)c(=O)[nH]2)c1O,87*,0,2,86*
Cc1cc(O)cc(O)c1/C=N/NC(=O)c1cc(-c2ccccc2)n[nH]1,33*,0,-1,-27
COc1ccccc1NC(=O)c1ccc(SCC(=O)N2CCC3(CC2)OCCO3)c([N+](=O)[O-])c1,38*,0,1,-1
COCc1c(C(=O)N/N=C/c2cc(Cl)ccc2O)nnn1-c1nonc1N,61*,0,0,38
CN(C(=O)COC(=O)c1ccc(Br)o1)C1CCCCC1,-1,0,2,3
COc1cc(Nc2nc(NC3CCC(O)CC3)nc3c2ncn3-c2ccsc2)cc(OC)c1OC (configuration not stated),68*,0,0,15
CCCNC(=O)c1cc(Nc2cccc(N(C)C)c2)nc2ccccc12,4,0,-2,-7
O=C(N/N=C/c1ccc([N+](=O)[O-])cc1)c1cccs1,-40,0,0,-3
CCOc1ccc(Nc2nc(NCc3ccccc3)c3ccccc3n2)cc1,33*,0,3,1
Cc1nc(NCc2ccncc2)cc(-c2cncc(-c3cc4ccccc4s3)c2)n1,-13,0,0,-2
CC(=O)N1C(=O)/C(=C2\SC(=S)N(c3ccccc3F)C2=O)c2ccccc21,0,0,0,-3
CCC(C(=O)O)N1C(=O)/C(=C\c2ccc(C)o2)SC1=S (configuration not stated),0,0,-1,62*

# Source: PubChem (The Scripps Research Institute Molecular Screening Center)
